Measurements from PubChem BioAssay AID651956 (Broad Institute, 2012).
Entries with a potency or affinity are not part of this list. Records with an inconclusive call do not appear. The source made the active and inactive calls.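 How the source made its calls: active means in every test run, a fitted half-maximal concentration for signal decrease at or below twice the highest tested concentration; inconclusive means runs disagree, flat 30 to 70% decrease, or poor fit; inactive means the rest.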

Experiment: miR-122 activators in hepatoma reporter cells, dose response, cell-based, Huh7 psiCHECK-miR122, Renilla luciferase, cherry-picked (AID 651956);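 further: Renilla luciferase from a miR-122 sensor reporter so lower signal means miR-122 activation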
Settings: 48 h; series mostly up to 35 µM

outcome, inactive:
COc1cccc(C(=O)Nc2ccc3c(c2)C(=O)N(C)[C@H]2CC[C@H](CC(=O)NCc4ccc(F)cc4)O[C@@H]2CO3)c1
CN1C(=O)c2cc(NC(=O)c3cccc(F)c3)ccc2OC[C@H]2O[C@H](CC(=O)N3CCc4ccccc4C3)CC[C@H]21
C/C=C/c1ccc([C@@H]2[C@@H](CN(C(=O)COC)C(C)C)N(C(C)=O)[C@H]2CO)cc1
CNC(=O)C[C@@H]1CC[C@@H]2[C@@H](COc3ccc(NC(=O)Cc4cccs4)cc3C(=O)N2C)O1
CO[C@H]1CN(C)C(=O)c2cc(NC(=O)C3CC3)ccc2OC[C@H](C)N(CCc2ccccc2)C[C@H]1C
COc1cccc(CNC(=O)C[C@@H]2CC[C@H]3[C@H](COc4ccc(NC(C)=O)cc4C(=O)N3C)O2)c1
C[C@H](CO)N1C[C@H](C)[C@H](CN(C)S(=O)(=O)c2ccc(F)cc2)Oc2ccc(NS(C)(=O)=O)cc2C1=O
CCCNC(=O)N1[C@H](CO)[C@@H](c2ccccc2)[C@H]1CNC(=O)c1ccccc1
C[C@H](O)C#Cc1ccc2c(c1)O[C@@H](CN(C)Cc1ccc(-c3ccccc3)cc1)[C@H](C)CN([C@H](C)CO)S2(=O)=O
CNC(=O)C[C@@H]1CC[C@H]2[C@@H](COc3ccc(NC(=O)NC(C)C)cc3C(=O)N2C)O1
COc1nnc(-c2ccc(N3CCOCC3)c(NC(=O)c3ccccc3)c2)c2ccccc12
N#Cc1ccc(C(=O)Nc2ccc(N3CCN(C(=O)c4ccco4)CC3)cc2)c(F)c1
